Screens from PubChem BioAssay.
HttQ103 aggreg: mutant huntingtin aggregation inhibition. PC12 HttQ103-GFP aggregates, Acumen cytometry, 40 h. Potency, µM (titrated, usually from 46.1 µM), usual class: inhibitors. hit rate 1.1% among 220,000; note: nearly all actives have a fitted effect of over 60% in size
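PC12/HTTQ103-GFP, ecdysone-inducible; teb 100 nM; cpd qHTS titration; GFP aggregates read on laser cytometer, Ex 488/Em 500-530 nm.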
PKM2 activator: activators of human pyruvate kinase M2 | P14618 | purified PKM2, Kinase-Glo ATP luminescence, activation; response scale: 0% is enzyme alone, no compound | Potency, µM (highest dose often 57.5 µM), actives largely listed as activators | hit rate 0.34% among 260,000 | AID 1631; note: nearly all actives have a fitted effect of over 55% in size
Target sequence (P14618 whole entry, looked up): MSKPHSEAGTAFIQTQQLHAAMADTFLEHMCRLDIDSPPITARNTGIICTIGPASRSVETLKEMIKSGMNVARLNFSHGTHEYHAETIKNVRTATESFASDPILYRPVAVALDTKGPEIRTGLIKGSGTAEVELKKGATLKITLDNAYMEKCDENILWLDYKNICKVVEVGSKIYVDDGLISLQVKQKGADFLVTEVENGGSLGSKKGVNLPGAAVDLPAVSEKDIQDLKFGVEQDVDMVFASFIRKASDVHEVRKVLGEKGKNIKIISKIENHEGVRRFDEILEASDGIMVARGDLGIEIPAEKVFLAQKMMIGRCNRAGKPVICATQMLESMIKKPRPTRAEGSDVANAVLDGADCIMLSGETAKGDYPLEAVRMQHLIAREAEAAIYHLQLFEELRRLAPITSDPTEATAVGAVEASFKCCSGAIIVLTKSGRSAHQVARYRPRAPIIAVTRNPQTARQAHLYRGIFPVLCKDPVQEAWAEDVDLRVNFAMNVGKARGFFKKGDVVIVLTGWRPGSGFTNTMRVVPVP
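ATP formation by purified human PK-M2, quantified via coupled luciferase luminescence after 1 h at room temperature with 0.1 mM ADP and 0.5 mM PEP final.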
HTT cytoprotect: cytoprotection in Huntington HTT-Q103 PC12 cell model; PC12 HTT-Q103 induced, cytoprotection, ATP luminescence, 40 h; Potency, µM (highest dose often 56.4 µM), actives largely listed as activators; hit rate 0.14% among 230,000; AID 1471; note: nearly all actives have a fitted effect of over 45% in size
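Quantitative HTS on tebufenozide-induced (100 nM) PC12 cells expressing HTTQ103 exon 1–GFP; compounds tested as a concentration series; survival measured via cellular ATP.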
aGal spleen mod: inhibits or activates alpha-galactosidase in human spleen homogenate; P06280; human spleen homogenate, 4MU-alpha-Gal fluorescence, 40 min; hit rate 0.008% among 240,000; Potency, µM (series often up to 80 µM), actives largely listed as inhibitors
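Inhibition or activation of alpha-galactosidase in human spleen homogenate is scored by 4-MU fluorescence after 40 min at 37C, pH 5.0, with 1 mM substrate. AC50s come from concentration-response fitted to the Hill equation.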
GLA inh pH 4.5: blocks human alpha-galactosidase A at pH 4.5; AID 1467; P06280; 230,000 tested, under 10 active; purified enzyme, 4-MU-alpha-Gal fluorescence, pH 4.5; activity change, negative = inhibition, % at 105 µM
Numbers stand for hits; i = inactive; ? = inconclusive; nt = no result shown; ! = not active in a repeat; [ ] = another dose, or the depositor's remark. An excerpt weighted towards active compounds, which were near 1.2% of everything screened. Calls come from the whole dose curve; as a rule, active = well fitted curve in the direction sought with a large enough effect; inconclusive = small, poorly fitted or top-dose-only effect, or another doubt; inactive = no such curve, though single readings can be large; an effect the other way counts as inactive or inconclusive.

SMILES	HttQ103 aggreg	PKM2 activator	HTT cytoprotect	aGal spleen mod	GLA inh pH 4.5
c1ccc2c(c1)OC[C@@H](C1=NCCN1)O2	nt	nt	5µM!	i	i
Oc1c(Br)cc(Br)cc1Oc1ccc(Br)cc1Br	13µM	i	nt	i	i
C[C@@H]1CC[C@H]2[C@@H](C)C(=O)O[C@@H]3OC4(C)CC[C@@H]1[C@]32OO4	nt	nt	nt	i	i
c1ccc(C2(c3ccccc3)CC2C2=NCCN2)cc1 (centres undefined)	i	nt	i	nt	nt
O=C(O)CCCCC1SCC2NC(=O)NC21 (centres undefined)	i[9.22 µM]	i	13µM!	i	i
Oc1ccc(Cl)cc1Cl	nt	nt	i	i	nt
COC(C(=O)C(O)C(C)O)C1Cc2cc3cc(OC4CC(OC5CC(O)C(OC)C(C)O5)C(OC(C)=O)C(C)O4)c(C)c(O)c3c(O)c2C(=O)C1OC1CC(OC2CC(OC3CC(C)(O)C(OC(C)=O)C(C)O3)C(O)C(C)O2)C(O)C(C)O1 (centres undefined)	0.18µM	nt	i	nt	nt
O=P(O)(O)CCP(=O)(O)O	nt	nt	i[10 µM]	nt	nt
O=[N+]([O-])c1ccc(NC2CCCC2)c2ccncc12	nt	i	nt	nt	nt
Brc1ccc(Oc2ccc(Br)cc2Br)c(Br)c1	nt	nt	i	i	nt
CC1=C(O)C(=O)C=C2C1=CC=C1[C@]2(C)CC[C@@]2(C)C3C[C@](C)(C(=O)O)CC[C@@]3(C)CC[C@@]12C (some centres undefined)	nt	nt	nt	i	i
CCCc1cc2c(n1CCO)C(C)C1CN(C(=O)c3ccccc3)C(C)(C(=O)OC)C21 (centres undefined)	nt	i	i	i	i
O=[N+]([O-])c1ccc(N2CCCC2)c2ccncc12	22µM	i	i	i	i
O=C1NC(=O)N(c2ccc3c(c2)OCO3)C(=O)/C1=C/c1ccc(N2CCCCC2)o1	i	i	i	i	i
Oc1cc(Cl)ccc1Oc1ccc(Cl)cc1Cl	nt	nt	7.1µM	i	i
CCC1OC2(C)C(O)C(/C=C/C=C/C=C/c3oc(=O)cc(OC)c3C)OC1(C)C2OC(C)=O (centres undefined)	nt	nt	nt	i	nt
CCOP(=O)(Cc1ccc(C(=O)CC)o1)OCC	i[9.22 µM]	i	i[10 µM]	i	i
c1ccc2c(CN3CCCCCCC3)c[nH]c2c1	13µM	i	i	i	i
CC[C@H](CO)NC(=O)[C@@H]1C=C2c3cccc4[nH]cc(c34)C[C@@H]2N(C)C1	nt	nt	i[1.9 µM]	nt	nt
CCCCCCC[n+]1ccc(-c2cc[n+](CCCCCCC)cc2)cc1	?	i	0.89µM!	i	i
COC1=C[C@H]2[C@H]3Cc4ccc(OC)c(O)c4[C@@]2(CCN3C)CC1=O	nt	nt	i[1.9 µM]	i	i
Cc1occc1C(=O)Nc1nnc(C(F)(F)F)s1	35µM	i	i	i	i
CC1=NCCc2c1[nH]c1cc(O)ccc21	nt	nt	?	i	i
CN(Cc1c[nH]c2ccccc12)C1CCCCC1	i	i	nt	i	i
c1ccc2c(CN3CCN(C4CCCCC4)CC3)c[nH]c2c1	i	i	i	i	i
SMILES	HttQ103 aggreg	PKM2 activator	HTT cytoprotect	aGal spleen mod	GLA inh pH 4.5
CC(C)[C@H](NC(=O)[C@H](CCC(=O)O)NC(=O)[C@H](Cc1ccccc1)NC(=O)[C@H](C)NC(=O)[C@@H](N)Cc1ccc(O)cc1)C(=O)N[C@H](C(=O)NCC(N)=O)C(C)C	nt	nt	nt	i	nt
CCOP(=O)(Cc1cc(C(=O)CC)c(C)o1)OCC	0.01µM	i	nt	i	i
CC(=O)OC[C@]12CCC(C)=C[C@H]1O[C@@H]1[C@H](O)[C@@H](OC(C)=O)[C@@]2(C)[C@]12CO2	0.1µM	i	i[10 µM]	i	i
Clc1cncc(N2CCNCC2)n1	nt	nt	0.16µM!	i	i
CCCCCCCCCCCCCCCC[n+]1ccccc1	16µM	nt	i	i	i
ClC(Cl)=C(Cl)Cl	nt	nt	i	i	nt
CC(C)(C)NCC1(CO)SC(N)=NC1=O (centres undefined)	22µM	i	i	i	i
CCCCCCCCCCCCCl	nt	nt	i	i	nt
c1ccc2c(CNC3CCCCC3)c[nH]c2c1	11µM	i	i	i	i
COc1ccc2c3c([nH]c2c1)C(C)=NCC3	16µM	i	i	?	i
CCN1/C(=C\C=C\C2=[N+](CC)c3ccccc3C2(C)C)C(C)(C)c2ccccc21	0.56µM	i	i	i	i
O=C1NC(=O)N(c2ccc3c(c2)OCO3)C(=O)/C1=C\c1ccc(-c2ccccc2C(=O)O)o1	i[9.22 µM]	25µM	i[10 µM]	i	i
O=S(=O)(O)F	nt	nt	i	i	nt
O=c1[nH]c(=O)n(Cl)c(=O)n1Cl	i	nt	14µM	nt	nt
